PubChem BioAssay AID1986 (Sanford-Burnham Center for Chemical Genomics, 2009)
Screen size: about 290,000 compounds; about 890 (0.31%) were called active. No stated cut-off is given here; in the data, active means inhibition mostly above about 52% (no sharp cut-off); inactive means mostly below about 76%. What follows is part of a selection rich in actives, with near analogues and random picks from the rest.

Test: inhibitors of HIV fusion peptide binding, primary screen, biochemical, uHTS, fluorescence dequenching (AID 1986)
Details: cell-free peptide binding, 30 min, stronger effect = higher value

With `COc1cc(/C=C(\C#N)C(=O)NCC2CCCO2)ccc1OC(C)C` (centres undefined) the inhibition (at 20 µM) was -1.4% (inactive).

In the case of `CC(C)(C)C(=O)/C=c1\s/c(=C\c2ccc(-c3ccc([N+](=O)[O-])cc3)o2)c(=O)n1CC(=O)NC(N)=O`, the inhibition (at 20 µM) is reported as 76.8% (active).

In the case of `CCCCN(CCCC)C(=O)c1cc2ccccc2c(=O)o1`, the inhibition (at 20 µM) is reported as -1.7% (inactive).

For `CC(=O)Nc1cccc(NC(=O)c2ccc([N+](=O)[O-])cc2Cl)c1`, the inhibition (at 20 µM) was 3.5% (inactive).

For `c1ccc(-c2nc3ccccc3c3nncn23)cc1`, the inhibition (at 20 µM) was -1.8% (inactive).

In the case of `O=C(O)C(Cc1ccccc1)N1C(=O)/C(=C/c2cccc3ccccc23)SC1=S` (centres undefined), the inhibition (at 20 µM) is reported as 52.6% (active).

With `Cc1ccc(NC(=O)c2cc(S(=O)(=O)N3CCOCC3)cn2C)cc1Cl` the inhibition (at 20 µM) was -0.7% (inactive).

With `CCOc1cc(/C=N/NC(=O)CN2CCOCC2)ccc1OCc1ccc(Cl)cc1` the inhibition (at 20 µM) was 0.5% (inactive).

With `O=C(O)CCCN1C(=O)/C(=C/c2cn(-c3ccccc3)nc2-c2cccs2)SC1=S` the inhibition (at 20 µM) was 79.6% (active) and the inhibition (measured here: repeat confirmation average inhibition, at 18.6 µM) was 142%.

For `O=C(O)CC(c1cccc(C(F)(F)F)c1)N1CCS(=O)(=O)CC1` (centres undefined), the inhibition (at 20 µM) was 0.6% (inactive).

For `O=C(CC1Sc2ccccc2NC1=O)NCc1cccc(Cl)c1` (centres undefined), the inhibition (at 20 µM) was 1% (inactive).

In the case of `COc1cc(/C=N\Nc2ccc([N+](=O)[O-])cc2)ccc1OCC(=O)Nc1ccc(C)c(C)c1`, the inhibition (at 20 µM) is reported as 27.8% (inactive).

In the case of `O=C1C=C(N2CCCCCC2)C2(CCCCC2)O1`, the inhibition (at 20 µM) is reported as 0.8% (inactive).

In the case of `Cc1cccc(C(=O)N/C(=C/c2ccco2)C(=O)N2CCCCCC2)c1`, the inhibition (at 20 µM) is reported as 0% (inactive).

With `CC(C(=O)N1CCN(C(=O)c2ccco2)CC1)n1sc2ccccc2c1=O` (centres undefined) the inhibition (at 20 µM) was 1.6% (inactive).

With `COc1ccc(CN2CSC(=S)N(Cc3ccc(OC)cc3)C2)cc1` the inhibition (at 20 µM) was -1.4% (inactive).

In the case of `CCn1cc(C(=O)NCCc2ccccc2C)c(=O)c2ccc(C)nc21`, the inhibition (at 20 µM) is reported as -1.3% (inactive).

In the case of `CC(=O)Nc1sc(N/N=C/c2ccc(C)cc2)nc1-c1ccc(C)cc1`, the inhibition (at 20 µM) is reported as -3% (inactive).

For `CC(=O)Nc1sc(N/N=C/c2ccccc2)nc1-c1ccc(C)cc1`, the inhibition (at 20 µM) was 0.1% (inactive).

In the case of `O=C(O)CCCN1C(=O)/C(=C/c2ccncc2)SC1=S`, the inhibition (at 20 µM) is reported as -0.7% (inactive).

In the case of `COc1ccccc1/C=C1\SC(=S)N(C(C(=O)O)c2ccccc2)C1=O` (centres undefined), the inhibition (at 20 µM) is reported as 30.1% (inactive).

With `CCOC(=O)C1=NOC(CNC(=O)c2c(-c3ccccc3Cl)noc2C)C1` (centres undefined) the inhibition (at 20 µM) was 0.6% (inactive).

In the case of `CCC1(c2ccccc2)NC(=O)N(CC(=O)Nc2ccc(OC)nc2)C1=O` (centres undefined), the inhibition (at 20 µM) is reported as 116% (active).

In the case of `Cc1ccc(/C(O)=C2/C(=O)C(=O)N(CC(=O)O)C2c2ccc([N+](=O)[O-])cc2)cc1` (centres undefined), the inhibition (at 20 µM) is reported as 3.5% (inactive).

In the case of `O=C(O)c1ccc(/C=C2\CCCc3c2nc2ccccc2c3C(=O)O)cc1`, the inhibition (at 20 µM) is reported as 4.2% (inactive).

For `NC(=O)c1cc2ccccc2o/c1=N\NC(=O)c1ccncc1`, the inhibition (at 20 µM) was -1.9% (inactive).

For `COc1ccc(CNC(=O)[C@@H](NC(=O)C2CCN(C(=O)[C@@H](N)Cc3ccccc3)CC2)C(C)C)cc1`, the inhibition (at 20 µM) was -1.9% (inactive).

With `CC(=O)Nc1ccc2c(c1)nc(CCN1CCN(C)CC1)n2C` the inhibition (at 20 µM) was -1.1% (inactive).
